# Measured potencies and affinities stand elsewhere. The source made the active and inactive calls.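 How the source made its calls: active means Loss of cell signal with fitted half-effect dose at or below twice the top valid tested dose; inconclusive means Poor fit, or flat fit from -70 to -30 percent; inactive means Half-effect above limit, rising signal, or flat within 30 percent.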
# Test: viability loss in HEK293T cells – cell-based, cherry-picks, cytotoxicity control for HIV Vif inhibitor project, dose response (AID 652208);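 further: 0% = median neutral control wells and -100% = median staurosporine control wells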
# Details: CellTiter-Glo luminescence, 24 h; series mostly up to 26 µM; activity change, negative = cytotoxicity: at the top concentration
row,Structure (SMILES),"activity change, negative = cytotoxicity"
1,N#Cc1c(-c2ccccc2)cc(C2CC2)nc1SCC(=O)c1cccs1,2.29% (inactive)
2,C=CCn1c(O)c(C2=c3ccccc3=NC2=O)s/c1=N/c1nccs1,-12.6% (inactive)
3,COc1ccc2c(CC(=O)Nc3ccccc3OC)coc2c1,-3.21% (inactive)
4,CNC(=O)COc1ccccc1C(=O)Nc1ccc2c(c1)oc1ccccc12,-10.8% (inactive)
5,CCCCOc1ncnc2c1[nH]c1ccccc12,-16.2% (inactive)
6,CC(C)C(c1nnnn1CC1CCCO1)N1CCN(C2CCCC2)CC1 (stereo not drawn),-1.94% (inactive)
7,COc1ccccc1N1C(=O)c2cccc3c(N(C)CCO)ccc(c23)C1=O,0.642% (inactive)
8,Cc1ccc(-n2c(SCC(=O)Nc3ccc4c(c3)OCO4)nnc2-c2cccs2)cc1,9.98% (inactive)
9,O=C(CCNC(=O)c1ccco1)Nc1ccc(OC(F)(F)F)cc1,3.58% (inactive)
10,CC(C)CC(=O)Nc1ccc(-c2nnn(CC(=O)NCc3ccco3)n2)cc1,-7.25% (inactive)
11,CCOc1ccc(CC(=O)Nc2sc(Cc3ccccc3)c(C)c2C(N)=O)cc1OCC,-5.74% (inactive)
12,COc1ccc(CNC(=O)COC(=O)c2cc(S(=O)(=O)N3CCOCC3)ccc2O)cc1OC,-4.34% (inactive)
13,COCCNC(=O)c1nn2c(C(F)(F)F)cc(-c3ccccc3)nc2c1Cl,-9.4% (inactive)
14,COc1ccc(-c2cc(C(=O)Nc3cnn(Cc4ccccc4C)c3)no2)cc1OC,-10.7% (inactive)
15,S=C(Nc1ccccc1)N1CCn2c(nc3ccccc32)C1,-6.92% (inactive)
16,O=C(CCCSc1nc2ccccc2c(=O)[nH]1)c1ccccc1,-0.796% (inactive)
17,CN(C)c1ccc(C(O)Cc2nc3ccccc3n2C)cc1 (stereo not drawn),-0.368% (inactive)
18,Cc1cc(NC(=O)CSc2nc3ccccc3c(=O)n2-c2ccccc2)no1,1.64% (inactive)
19,O=C(CSc1nnc(CNc2ccc(F)cc2)o1)c1ccccc1,4.08% (inactive)

row,Structure (SMILES),"activity change, negative = cytotoxicity"
1,COc1ccccc1NC(=O)c1ccccc1NC(=O)c1ccccn1,-11.9% (inactive)
2,Cc1cccc(Nc2nc(-c3ccc(O)c(O)c3)cs2)n1,-4.86% (inactive)
3,CCOC(=O)c1nc(Nc2ccc(C(=O)OC)cc2)c2ccccc2n1,-17.9% (inactive)
4,Cc1nnc2ccc(-c3ccc(NS(=O)(=O)c4ccc(Cl)s4)cc3)nn12,10.5% (inactive)
5,FC(F)(F)c1nnc2c3ccccc3c(Cl)nn12,-19.8% (inactive)
6,Cc1ccc2c(c1)N(CC(=O)NCC1CCCO1)C(=O)C(C(C)C)O2 (stereo not drawn),1.69% (inactive)
7,CCN(C(=O)COc1ccc(C)cc1OC)c1cccc2ccccc12,-0.891% (inactive)
8,CCCCn1c(-c2ccncc2)nc2c1c(=O)[nH]c(=O)n2CC(C)C,-14.9% (inactive)
9,CCCn1c(=N)c(C(=O)NCc2ccc3c(c2)OCO3)cc2c(=O)n3cccc(C)c3nc21,-9.2% (inactive)
10,COc1ccc(-c2coc3cc(O)ccc3c2=O)cc1,9.33% (inactive)
11,Cc1nc(C)n(CC(=O)N2CCCC(C(=O)c3ccc(C(F)(F)F)cc3)C2)n1 (stereo not drawn),-0.546% (inactive)
12,CC(C(=O)O)c1ccc(N2Cc3ccccc3C2=O)cc1 (stereo not drawn),-4.48% (inactive)
13,CC(C)CCNC(=O)CCc1nnc(COc2ccccc2)o1,-2.04% (inactive)
14,CCOc1ccc(N2C(=O)/C(=C/c3cccs3)N(CC(=O)OC)C2=S)cc1,-4.27% (inactive)
15,COc1cccc(NC(=O)CSc2nnc(Cc3ccc(OC)c(OC)c3)o2)c1,8.72% (inactive)
16,COc1c2occc2c(OC)c2c(=O)cc(C)oc12,-0.016% (inactive)
17,COc1ccccc1CNC(=O)CSC1=NCCS1,1.93% (inactive)
18,CCOc1nc(N2CCCCC2)nc(-n2cc(-c3ccccc3)nn2)n1,-12.5% (inactive)
19,CCN1C(=O)c2cccc3c(S(=O)(=O)Nc4nc(C)cs4)ccc1c23,0.851% (inactive)
